PLC-gamma1 inh – PLC-gamma1 (human) inhibition, primary screen; P19174; purified PLC-gamma1, fluorogenic substrate, fluorescence; inhibition, % at 12.2 µM; 0.84% of 370,000 active; AID 720700
H9c2 protect – modulators protecting cardiomyocytes from myocardial damage; H9c2 cardiomyocytes, H2O2 injury protection, ATPLite, 2 h; protection from H2O2 cell death, % at 20 µM; 0.63% of 360,000 active; AID 588492;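 active = compounds giving at least 50% protection of heart cells from peroxide-induced death in the single-dose screen, raw or plate-pattern-corrected value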;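 also: 0% = DMSO wells with peroxide and 100% = DMSO wells without peroxide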
FAS TE block – inhibitors of human fatty acid synthase thioesterase domain; P49327; recombinant FAS-TE, OMFH fluorogenic substrate, fluorescence endpoint; inhibition, % at 15 µM; 0.67% of 360,000 active; AID 602261;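 active = compounds whose normalised, plate-corrected inhibition of enzyme fluorescence in the single-dose primary screen is 50% or more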;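 also: 0% = DMSO with enzyme and 100% = substrate without enzyme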
PLC-beta3 inh – PLC-beta3 (human) inhibition, primary screen | Q01970 | Purified PLC-beta3, fluorogenic substrate, fluorescence | inhibition, % at 12.2 µM | 0.18% of 370,000 active | AID 720704; in the data active = inhibition above about 11%;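 also: 0% = median of compound wells on plate and 100% = full blocker control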
PLCgamma1 ctr – counter-screen for PLC-beta3 inhibitors: inhibitors of human PLC-gamma1. shares compounds with PLC-gamma1 inh. purified PLC-gamma1, fluorogenic substrate, fluorescence. inhibition, % at 12.3 µM. 3.1% of 3,300 active. AID 743258
PLCb3 confirm – human PLC-beta3 inhibition, confirmation. inhibition, % at 12.3 µM. shares compounds with PLC-gamma1 inh. 1% of 3,300 active. purified PLC-beta3, fluorogenic substrate fluorescence. AID 743261; in the data active = inhibition above about 11%
The depositor's hits bear a star; x = no result given; ! = not active in a repeat. This is a sample that favours compounds with a hit; in the whole collection about 2.2% have one here. Rule as the data show it, unless noted: active = inhibition above about 9.5%; inactive = the rest.

SMILES | PLC-gamma1 inh | H9c2 protect | FAS TE block | PLC-beta3 inh | PLCgamma1 ctr | PLCb3 confirm
CCOC(=O)N1CCN(C(=O)CN(c2cccc(OC)c2)S(C)(=O)=O)CC1 | -0.1 | 1.8 | -6.6 | 0.2 | x | x
Cc1cc2ncn(S(=O)(=O)N3CCOCC3)c2cc1C | 6.2 | -5.8 | -7.2 | 14.2* | -2.0 | -1.6
COc1ccc(-c2nc(N)nc(C(F)(F)F)c2-c2csc(C)n2)c(O)c1 | 11.1* | 1.8 | -2.9 | -5.9 | -4.5 | -6.0
O=C1N[C@H]2CC=C[C@H]2N(Cc2cccs2)c2ccccc21 | -2.8 | 3.3 | -2.8 | -3.2 | x | x
COc1ccc(C(C(=O)NC2CCCCC2)N(C(=O)Cc2c[nH]c3ccccc23)c2ccccc2C)cc1OC (stereo unspecified) | 0.0 | 13.2 | 12.8 | -1.0 | x | x
CC(C)(C)C(=O)NC1CCCCN(Cc2cccc(Cl)c2)C1=O (stereo unspecified) | 1.5 | x | x | -4.2 | x | x
COc1ccccc1C1c2c(ncn(-c3ccccc3)c2=N)Oc2ccc3ccccc3c21 (stereo unspecified) | 3.8 | x | x | -1.1 | x | x
CC(=O)C1C(c2ccccc2)c2c(n[nH]c2C)CC1(C)O (stereo unspecified) | 11.7* | 17.3 | -3.2 | 3.3 | -4.2 | -2.6
O=[N+]([O-])c1cc(C(F)(F)F)ccc1N1CCC(O)CC1 | -1.0 | -3.2 | 1.8 | -0.9 | x | x
Nc1c(C(=O)N/N=C/c2ccc([N+](=O)[O-])cc2)cnn1-c1ccccc1 | 10.5* | 7.9 | 0.1 | -0.9 | 4.8 | 6.3
CC(=O)C[C@@H]1SC[C@H](c2ccccc2)N1S(=O)(=O)c1ccc(C)cc1 | -0.3 | x | x | 2.1 | x | x
CC(=O)Nc1ccc(C2=NN(CC#N)C(=O)SC2)cc1 | -0.8 | 1.8 | -6.2 | 3.7 | x | x
Cc1nn(-c2ccccc2)c2c1C(c1ccc(Cl)cc1)N(c1ccccc1)C(=O)N2 (stereo unspecified) | 0.5 | 1.6 | 26.7 | 2.5 | x | x
CC(=O)C1=C(C)N(CC(C)C)C(=S)NC1c1cccc(Cl)c1 (stereo unspecified) | 6.0 | x | x | 3.6 | x | x
Cc1ccc(NC(=S)N/C(=N/S(=O)(=O)c2ccccc2)c2ccccc2)cc1 | 16.5*! | -4.2 | -4.1 | -2.0 | -4.1 | -0.9
Cc1ccccc1-c1cc2c(nn1)-c1ccccc1C2=O | 8.8 | -22.7 | -9.9 | 11.9* | 1.7 | 1.2
COc1cc(OC)c(S(=O)(=O)Nc2ccccc2NC(=O)CN2CCOCC2)cc1NC(C)=O | 14.6* | -5.2 | -4.6 | 2.1 | -5.8 | -3.9
CCC(=O)N(Cc1cc(=O)[nH]c2ccccc12)c1ccccc1OC | 11.7* | 5.9 | -1.2 | 1.3 | -3.8 | -1.2
Cc1ccc(C(C(=O)NCc2ccco2)N(CCc2ccccc2)C(=O)Cn2nnc3ccccc32)o1 (stereo unspecified) | 3.7 | 45.8 | 7.1 | 11.2* | -3.7 | -2.6
CCSC1=C(C#N)C2(CCCCC2)C(C#N)C(=O)N1 (stereo unspecified) | 12.8* | 0.9 | -7.4 | 2.3 | -6.4 | -4.7
Cc1nn(C)cc1S(=O)(=O)N1CCN(Cc2ccc(F)cc2Cl)CC1 | 0.5 | -6.6 | -5.1 | 11.8* | -1.8 | -2.2
COC(=O)[C@]12C[C@H](CC(=O)NCCCCc3ccccc3)C(=O)N(Cc3cccc4ccccc34)C1=C[C@H](C(C)C)O[C@@H]2C1CC1 | 12.7* | x | x | 2.1 | -0.8 | -5.9
Cc1ccc(S(=O)(=O)NC(C)(C)CSc2nncn2N)cc1 | 11.0* | 2.1 | -6.8 | 2.8 | 0.3 | 1.9
CCn1nnnc1SCC(=O)N1CCCc2ccccc21 | -0.6 | -3.5 | 1.5 | 11.2* | 0.0 | 3.0
COc1cccc(N2CCN(C(=O)Cn3c(=O)oc4ccccc43)CC2)c1 | 9.8* | 4.6 | -10.0 | -2.3 | -2.9 | -5.5
SMILES | PLC-gamma1 inh | H9c2 protect | FAS TE block | PLC-beta3 inh | PLCgamma1 ctr | PLCb3 confirm
O=C(c1ccc(N2CCCC2)c([N+](=O)[O-])c1)N1CCN(S(=O)(=O)c2ccccc2)CC1 | 5.0 | -6.5 | 6.9 | -6.3 | x | x
COc1ccc(-c2nn(-c3ccccc3)cc2C(=O)N2CCN(S(=O)(=O)c3ccccc3C#N)CC2)cc1 | -2.5 | 12.5 | 23.0 | -7.1 | x | x
C=CCNC(=S)N/N=C/c1ccc(OCc2ccccc2Cl)cc1 | 10.0* | -21.9 | 10.1 | -0.8 | -5.4 | -9.1
NS(=O)(=O)c1ccc(NC(=S)NC(=O)C2CCCCC2)cc1 | 11.5* | 23.9 | -0.2 | 7.5 | -4.5 | -4.5
C/C(=C1\SC(N2CCOCC2)=NC1=O)c1ccc(C)cc1 | 10.4* | 8.0 | -0.8 | 5.8 | -2.7 | 4.8
COC(=O)/C=c1/s/c(=C(/C#N)C(=O)N2CCCCC2)n(-c2ccccc2)c1=O | -4.6 | 12.6 | -11.2 | -8.3 | x | x
COc1ccc(NC(=O)Cn2nnc(C(=O)NCc3ccc(C)cc3)c2N)cc1Cl | 12.8* | -14.4 | -8.0 | -5.9 | -2.4 | -2.2
O=C(N/N=C/c1ccc(Cl)cc1Cl)c1ccc2nc[nH]c2c1 | -1.1 | 9.2 | -10.1 | -5.2 | x | x
NC(=O)c1c(N)[nH]c(C(=O)c2ccccc2)c1-c1ccccn1 | 1.0 | x | x | -3.6 | x | x
CCN1C(=O)CS/C1=N\S(=O)(=O)c1ccc(Cl)cc1 | 3.4 | 2.9 | -1.5 | -7.3 | x | x
CC(=O)Nc1ccc(NS(=O)(=O)c2cc(Cl)ccc2Cl)cc1 | 9.7* | -1.4 | -6.3 | -3.7 | -3.1 | 0.1
c1ccc(Nc2cc(Nc3ccccc3)[nH]n2)cc1 | 21.5* | -7.6 | -2.8 | 5.4 | 2.9 | 3.1
COC(=O)[C@]12C[C@H](CC(=O)N3CCOCC3)C(=O)N(Cc3ccccc3)C1=C[C@H](C1CCCC1)O[C@@H]2C | 1.2 | x | x | 3.0 | x | x
CCOc1ccc(CCNC(=O)COC(=O)Cn2nc(C)c([N+](=O)[O-])c2C)cc1OCC | -0.7 | -4.7 | -4.0 | -5.0 | x | x
O=C(c1ccc2snnc2c1)N1CCN(c2ccccn2)CC1 | 14.9* | 6.4 | -0.8 | 6.2 | -5.4 | 0.0
Cc1nn(-c2ccccc2)c(N2CCCC2)c1/C=N/NC(=O)c1ccccc1O | -43.2 | 6.2 | -6.7 | -49.0 | x | x
CC(C)CC(NC(=O)c1ccccc1)C(=O)OCC(=O)Nc1ccc(Br)cn1 (stereo unspecified) | 10.7* | -2.4 | -5.1 | 9.2 | -0.8 | 1.6
CC1(C(=O)Nc2cnc3ccccc3c2)CCN1CCOc1ccccc1 (stereo unspecified) | 0.8 | 7.6 | 8.3 | 1.3 | x | x
Cc1ccc(C(=O)COC(=O)c2c(C)cc(=O)oc2C)cc1[N+](=O)[O-] | 6.6 | -0.2 | 8.7 | 11.9* | -5.2 | -2.3
CN1C(=O)c2cc(NC(=O)Nc3ccccc3)ccc2OC[C@H]2O[C@@H](CC(=O)NCc3ccc(-c4ccccc4)cc3)CC[C@@H]21 | 2.6 | x | x | 2.1 | x | x
CC(=O)N(c1ccc2oc(=O)sc2c1)S(=O)(=O)c1ccc(C(=O)O)cc1 | 0.5 | -0.8 | -1.5 | -8.3 | x | x
O=C(Nc1ccc([N+](=O)[O-])cc1)Nn1cnnc1 | 12.1* | -5.2 | -5.3 | 3.9 | -2.5 | -2.5
CC(=O)N1CCc2cc(S(=O)(=O)CCC(=O)Nc3ccc4c(c3)OCCO4)ccc21 | 2.0 | 0.2 | -2.3 | -0.4 | x | x
